Values joined by “and” are separate entries in the source; they are usually repeats but may differ in a detail not shown here. Equal entries are not always repeated. Records with an inconclusive call do not appear. Where a call stands in place of a potency, no number is given. Active and inactive are the calls of the source. Unless noted, the call rests on the fitted dose curve; in most records, active means well fitted curve in the direction sought with a large enough effect; inconclusive means small, poorly fitted or top-dose-only effect, or another doubt; inactive means no such curve, though single readings can be large; an effect the other way counts as inactive or inconclusive.
Legend:
[1] = Cell Viability - SH-SY5Y (AID 544);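 further: cells exposed to compound for 40 hours; nearly all actives have a fitted effect of over 55% in size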
How it was run: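 Cells were plated at 1500 per well and allowed 5 hr at 37 °C. Compounds were added across a concentration range and incubated 40 hr at 37 °C. CellTiter-Glo was added for 20 min at room temperature before luminescence reading.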

[2] = Cell Viability - Renal Proximal Tubule (AID 545);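 further: cells exposed to compound for 40 hours; nearly all actives have a fitted effect of over 40% in size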
How it was run: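 Rat kidney proximal tubule cells, freshly isolated; 1000 cells/well, 5 hr settle, compound 40 hr 37 °C. CellTiter-Glo 20 min RT, luminescence read. AC50 by standard Hill fit.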

[3] = Cell Viability - Mesenchymal (AID 546);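 further: cells exposed to compound for 40 hours before reading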
How it was run: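 CellTiter-Glo luminescence (intracellular ATP, 20 min room temperature) after 40 hr compound exposure at 37 °C of 1000 glomerulus-derived human kidney mesenchymal cells/well; AC50 values obtained by fitting qHTS concentration-response data to the Hill equation.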

[4] = Cellular Toxicity (caspase-3) HepG2 (AID 654);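 further: cells exposed to compound for 16 hours before reading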
How it was run: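 Caspase 3/7 activation in HepG2 is measured as rising luminescence after a 16 hr treatment at 37 °C. Values are scaled between DMSO basal and 100 uM tamoxifen, and AC50 is fitted with the Hill equation.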

[5] = target: Peroxisome proliferator-activated receptor gamma (Homo sapiens) (UniProt P37231); test: qHTS assay for small molecule agonists of peroxisome proliferator-activated receptor gamma signaling (AID 588536; active means well fitted curve in the direction sought with a large enough effect in the signal ratio, with a control signal flat, not every such curve was filed as active; the % refers to the signal ratio)
Sequence of Peroxisome proliferator-activated receptor gamma (Homo sapiens) (P37231 whole entry, looked up): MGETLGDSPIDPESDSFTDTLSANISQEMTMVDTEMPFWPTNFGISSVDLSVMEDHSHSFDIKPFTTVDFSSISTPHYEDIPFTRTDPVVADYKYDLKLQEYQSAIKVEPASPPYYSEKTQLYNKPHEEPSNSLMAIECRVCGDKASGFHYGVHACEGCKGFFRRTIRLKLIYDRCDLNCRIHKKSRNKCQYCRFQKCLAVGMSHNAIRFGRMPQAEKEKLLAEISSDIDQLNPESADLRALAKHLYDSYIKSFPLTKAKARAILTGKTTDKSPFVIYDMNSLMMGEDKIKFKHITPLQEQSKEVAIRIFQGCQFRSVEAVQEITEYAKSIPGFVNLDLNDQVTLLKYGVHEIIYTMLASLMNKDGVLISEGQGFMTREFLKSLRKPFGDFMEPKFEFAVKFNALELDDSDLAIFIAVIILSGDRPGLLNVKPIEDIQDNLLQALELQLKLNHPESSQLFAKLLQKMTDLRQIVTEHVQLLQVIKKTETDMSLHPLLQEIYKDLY
How it was run: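 Using GeneBLAzer HEK293 cells, response was quantified by CCF4 fluorescence and normalized between basal DMSO (0%) and rosiglitazone 2 uM (100%); curves yielded half-maximal stimulation concentration and efficacy.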

[6] = target: Vitamin D3 receptor (Homo sapiens) (UniProt P11473); test: qHTS assay for small molecule antagonists of vitamin D receptor signaling (AID 588541; calls by dose curve;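 further: receptor activated by calcitriol during compound treatment; series mostly up to about 77 µM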)
Sequence of Vitamin D3 receptor (Homo sapiens) (P11473 whole entry, looked up): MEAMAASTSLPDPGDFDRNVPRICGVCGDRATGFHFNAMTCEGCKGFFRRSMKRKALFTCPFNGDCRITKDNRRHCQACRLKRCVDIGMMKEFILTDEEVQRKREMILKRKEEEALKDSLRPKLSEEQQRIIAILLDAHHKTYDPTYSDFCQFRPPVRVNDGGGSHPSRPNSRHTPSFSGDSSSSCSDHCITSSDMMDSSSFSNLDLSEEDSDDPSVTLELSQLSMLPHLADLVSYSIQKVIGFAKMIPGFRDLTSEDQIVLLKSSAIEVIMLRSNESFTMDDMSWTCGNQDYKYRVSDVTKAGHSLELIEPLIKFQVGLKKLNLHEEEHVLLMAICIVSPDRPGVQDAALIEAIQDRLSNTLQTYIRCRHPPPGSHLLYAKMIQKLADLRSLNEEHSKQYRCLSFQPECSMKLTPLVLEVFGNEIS
How it was run: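 Antagonist-mode beta-lactamase reporter assay: HEK293T VDR-UAS-bla cells were exposed to titrated compound alongside 1-alpha,25-dihydroxyvitamin D3 at 3 nM final for 16 h. Values were normalized to the 50 nM agonist control and DMSO basal, with IC50 and efficacy from Hill equation fits.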

[7] = target: Vitamin D3 receptor (Homo sapiens) (UniProt P11473); test: qHTS assay for small molecule agonists of vitamin D receptor signaling (AID 588543; calls by dose curve)
How it was run: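 β-lactamase reporter, VDR-UAS-bla HEK293T, agonist mode. Cells plated 5 h at 37 °C, compound titration 16 h at 37 °C, CCF4 dye 2 h RT, ratio 460/530 nm. Hill fit → EC50, efficacy vs 50 nM 1α,25-(OH)2D3.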

[8] = qHTS assay for small molecule agonists of retinoid X receptor alpha signaling (AID 588544; calls by dose curve); settings: HEK293T RXRa-UAS-bla, beta-lactamase reporter, 18 h; 530 nm emission
[9] = target: Retinoic acid receptor RXR-alpha (Homo sapiens) (UniProt P19793); test: as above
Sequence of Retinoic acid receptor RXR-alpha (Homo sapiens) (P19793 whole entry, looked up): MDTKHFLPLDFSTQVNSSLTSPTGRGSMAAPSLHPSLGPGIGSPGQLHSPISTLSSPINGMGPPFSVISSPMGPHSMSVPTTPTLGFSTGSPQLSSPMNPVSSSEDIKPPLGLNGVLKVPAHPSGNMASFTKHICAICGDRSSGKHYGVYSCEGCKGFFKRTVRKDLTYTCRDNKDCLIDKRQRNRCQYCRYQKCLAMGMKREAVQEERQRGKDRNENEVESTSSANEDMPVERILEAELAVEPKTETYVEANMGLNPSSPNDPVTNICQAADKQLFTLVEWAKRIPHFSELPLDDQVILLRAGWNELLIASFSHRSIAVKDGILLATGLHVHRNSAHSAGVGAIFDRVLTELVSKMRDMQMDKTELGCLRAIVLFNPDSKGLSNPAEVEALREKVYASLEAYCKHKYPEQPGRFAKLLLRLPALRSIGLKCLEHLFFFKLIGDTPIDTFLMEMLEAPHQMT

[10] = target: Thyroid hormone receptor beta (Homo sapiens) (UniProt P10828); test: qHTS assay for small molecule agonists of thyroid hormone receptor beta signaling (AID 588545; calls by dose curve)
Sequence of Thyroid hormone receptor beta (Homo sapiens) (P10828 whole entry, looked up): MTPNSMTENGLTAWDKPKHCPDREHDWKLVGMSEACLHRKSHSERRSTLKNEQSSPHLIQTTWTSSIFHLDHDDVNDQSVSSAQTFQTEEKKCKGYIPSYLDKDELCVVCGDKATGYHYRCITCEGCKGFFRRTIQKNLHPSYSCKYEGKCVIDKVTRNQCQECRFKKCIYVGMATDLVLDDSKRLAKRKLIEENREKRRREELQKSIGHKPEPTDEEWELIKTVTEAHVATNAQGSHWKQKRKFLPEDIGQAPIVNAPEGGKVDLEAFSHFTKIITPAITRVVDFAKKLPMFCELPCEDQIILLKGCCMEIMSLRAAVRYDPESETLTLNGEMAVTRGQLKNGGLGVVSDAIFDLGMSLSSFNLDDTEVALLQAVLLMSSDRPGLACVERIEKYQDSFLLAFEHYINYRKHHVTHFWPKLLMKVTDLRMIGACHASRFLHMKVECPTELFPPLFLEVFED
How it was run: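 Agonist-mode beta-lactamase reporter assay, HEK 293 cells, 2% charcoal/dextran FBS; cells plated 4 hrs, compound 18 hrs at 37 C, CCF4 2 hrs RT. Normalized to 10 nM T3 (100%) and DMSO (0%); Hill fit gives EC50, efficacy.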

[11] = qHTS assay for small molecule antagonists of retinoid X receptor alpha signaling (AID 588546; active means well fitted inhibition curve with a large enough effect in the signal ratio, with a control signal flat, not every such curve was filed as active; the % refers to the signal ratio;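 further: cells stimulated with 9-cis-retinoic acid as agonist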); settings: HEK293T RXRa-UAS-bla, beta-lactamase ratio, antagonist mode; measured here: W530 green channel, cytotoxicity proxy
How it was run: (§1)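 Beta-lactamase reporter inhibition, read as CCF4 fluorescence ratio (ex 405, em 460/530 nm) after 2 h at RT. HEK293T UAS-bla cells, 2500/well, were stimulated with 9-cis-RA at 500 or 100 nM final alongside test compound for 18 h at 37 C.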

[12] = target: Retinoic acid receptor RXR-alpha (Homo sapiens) (UniProt P19793); test: as above; settings: HEK293T RXRa-UAS-bla, beta-lactamase ratio, antagonist mode
How it was run: as §1

[13] = target: Thyroid hormone receptor beta (Homo sapiens) (UniProt P10828); test: qHTS assay for small molecule antagonists of thyroid hormone receptor beta signaling (AID 588547; active means well fitted inhibition curve with a large enough effect in the signal ratio, with a control signal flat, not every such curve was filed as active; the % refers to the signal ratio;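 further: cells stimulated with 0.4 nM T3 agonist during compound exposure; series mostly up to about 77 µM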); settings: TR-UAS-bla HEK293, beta-lactamase ratio, antagonist mode, 18 h
How it was run: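 Inhibition of T3-driven (0.4nM final) beta-lactamase reporter activity was measured over 0.59 nM to 92 uM compound after 18 h at 37 C. The cells were GripTite HEK293 TR-UAS-bla in charcoal/dextran-stripped serum, with CCF4 ratio read-out and IC50 from Hill fits.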

[14] = target: Voltage-gated inwardly rectifying potassium channel KCNH2 (Homo sapiens) (UniProt Q12809); test: qHTS Assay for Small Molecule Inhibitors of the Human hERG Channel Activity (AID 588834);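 further: top concentration of the series differs between compounds; lower thallium flux fluorescence means stronger hERG block; nearly all actives have a fitted effect of over 50% in size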
Sequence of Voltage-gated inwardly rectifying potassium channel KCNH2 (Homo sapiens) (Q12809 whole entry, looked up): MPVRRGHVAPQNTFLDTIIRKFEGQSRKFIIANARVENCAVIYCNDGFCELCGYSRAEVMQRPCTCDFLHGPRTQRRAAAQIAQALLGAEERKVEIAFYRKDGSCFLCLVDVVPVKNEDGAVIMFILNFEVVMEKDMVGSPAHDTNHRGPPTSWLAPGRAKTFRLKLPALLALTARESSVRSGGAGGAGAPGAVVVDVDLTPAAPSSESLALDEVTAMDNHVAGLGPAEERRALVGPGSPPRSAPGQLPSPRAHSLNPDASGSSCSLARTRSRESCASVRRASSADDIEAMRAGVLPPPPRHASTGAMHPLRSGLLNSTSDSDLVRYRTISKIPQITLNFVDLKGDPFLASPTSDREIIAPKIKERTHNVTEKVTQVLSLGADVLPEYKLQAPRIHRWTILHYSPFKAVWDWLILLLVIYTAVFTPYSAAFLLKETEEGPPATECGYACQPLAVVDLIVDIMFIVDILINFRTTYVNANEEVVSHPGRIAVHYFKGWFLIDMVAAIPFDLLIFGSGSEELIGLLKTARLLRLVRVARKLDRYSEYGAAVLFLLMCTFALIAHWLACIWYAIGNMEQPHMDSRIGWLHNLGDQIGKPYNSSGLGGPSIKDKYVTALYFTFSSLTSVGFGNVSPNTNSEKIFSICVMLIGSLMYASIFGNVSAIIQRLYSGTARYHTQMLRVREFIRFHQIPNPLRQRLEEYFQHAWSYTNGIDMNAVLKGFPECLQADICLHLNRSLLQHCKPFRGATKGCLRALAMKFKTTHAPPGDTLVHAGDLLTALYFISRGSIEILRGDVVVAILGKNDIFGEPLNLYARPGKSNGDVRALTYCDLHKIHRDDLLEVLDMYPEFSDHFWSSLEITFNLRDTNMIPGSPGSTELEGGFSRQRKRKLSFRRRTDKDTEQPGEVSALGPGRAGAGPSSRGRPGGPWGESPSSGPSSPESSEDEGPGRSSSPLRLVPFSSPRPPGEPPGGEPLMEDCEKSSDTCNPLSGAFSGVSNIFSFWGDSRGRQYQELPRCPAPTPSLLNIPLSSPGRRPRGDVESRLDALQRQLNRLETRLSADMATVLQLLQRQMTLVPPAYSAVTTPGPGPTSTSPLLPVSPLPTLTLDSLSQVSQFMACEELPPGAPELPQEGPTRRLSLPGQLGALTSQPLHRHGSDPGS
How it was run: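 Thallium-flux (FluxOR) read-out on FDSS: fluorescence read 10 s before and 2 min after stimulation buffer. hERG-BacMam-transduced U2OS cells, compound exposure about 10 min. AC50 by standard Hill equation.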

[15] = qHTS assay for small molecule disruptors of the mitochondrial membrane potential - 1 hr assay (AID 651754; calls by dose curve; further: nearly all actives have a fitted effect of over 35% in size)
How it was run: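 Loss of mitochondrial potential shifts the cationic dye from red mitochondrial aggregates to green cytoplasmic monomers. Cells (HepG2) are treated with compound for 1 hr before a 30 min dye incubation at 37C.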

[16] = qHTS assay for small molecule disruptors of the mitochondrial membrane potential - 5 hr assay (AID 651755; calls by dose curve; further: nearly all actives have a fitted effect of over 40% in size)
How it was run: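 Membrane-potential dye readout: red aggregate (540 ex/590 em) versus green monomer (490 ex/535 em) fluorescence after 30 min dye loading, following 5 hr compound exposure at 37C of overnight-plated HepG2 cells.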

[17] = target: Tumor necrosis factor (Homo sapiens) (UniProt P01375); test: qHTS assay to identify small molecules that stimulate Tumor Necrosis Factor-alpha (TNF-alpha) secretion (AID 651757; active means well fitted curve in the direction sought with a large enough effect in the signal ratio; the % refers to the signal ratio)
Sequence of Tumor necrosis factor (Homo sapiens) (P01375 whole entry, looked up): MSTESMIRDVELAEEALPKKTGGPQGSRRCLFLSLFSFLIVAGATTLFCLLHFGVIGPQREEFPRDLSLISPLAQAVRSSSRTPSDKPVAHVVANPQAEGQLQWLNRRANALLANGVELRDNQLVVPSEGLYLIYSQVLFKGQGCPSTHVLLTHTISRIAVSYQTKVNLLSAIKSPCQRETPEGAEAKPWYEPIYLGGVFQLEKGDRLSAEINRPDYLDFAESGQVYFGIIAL
How it was run: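 Human monocytic THP-1 cells are plated, treated with compound and held at 37 C for 17 hrs. Labeled anti-TNF-alpha antibody mixture is then added; after 3 hr at room temperature, TR-FRET signal reports secreted TNF-alpha.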

[18] = qHTS assay for environmental chemicals that activate the Aryl hydrocarbon Receptor (AhR) signaling pathway (AID 651777); settings: 1A2-DRE human hepatoma cells, luciferase, 24 h; stronger effect = higher value; further: nearly all actives have a fitted effect of over 15% in size
How it was run: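 Following a 24 hr incubation with test chemicals at 37 C and 5% CO2, 1A2-DRE human hepatoma cells received One-Glo reagent; after 30 min at room temperature, luciferase output reflected CYP1A2 induction via AhR.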

[19] = target: Peroxisome proliferator-activated receptor alpha (Homo sapiens) (UniProt Q07869); test: qHTS assay for small molecule agonists of the peroxisome proliferator-activated receptor alpha (PPARalpha) signaling pathway (AID 651778); settings: PathHunter PPARalpha complementation, chemiluminescence, 6 h; stronger effect = higher value
Sequence of Peroxisome proliferator-activated receptor alpha (Homo sapiens) (Q07869 whole entry, looked up): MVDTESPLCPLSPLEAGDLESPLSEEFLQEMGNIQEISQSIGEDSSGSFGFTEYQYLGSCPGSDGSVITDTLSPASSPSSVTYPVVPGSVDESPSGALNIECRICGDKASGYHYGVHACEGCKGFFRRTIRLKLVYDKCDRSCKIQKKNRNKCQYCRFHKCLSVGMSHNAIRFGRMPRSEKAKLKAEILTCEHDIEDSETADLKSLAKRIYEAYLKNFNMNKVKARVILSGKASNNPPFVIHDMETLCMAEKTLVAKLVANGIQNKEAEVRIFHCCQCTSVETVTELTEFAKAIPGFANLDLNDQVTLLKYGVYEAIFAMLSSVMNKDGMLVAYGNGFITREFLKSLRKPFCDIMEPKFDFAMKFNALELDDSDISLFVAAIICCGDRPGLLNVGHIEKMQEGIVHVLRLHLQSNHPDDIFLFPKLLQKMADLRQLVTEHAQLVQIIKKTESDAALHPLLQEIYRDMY
How it was run: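 Chemiluminescence from complemented enzyme reported PPARalpha activation in cells after 6 hr of compound treatment at 37 C. The detection reagent was incubated for 60 min at room temperature, and compounds were scored as agonists.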

[20] = target: Nuclear receptor subfamily 1 group I member 2 (Rattus norvegicus) (UniProt Q9R1A7); test: qHTS assay for small molecule activators of the rat pregnane X receptor (rPXR) signaling pathway (AID 651751; call rule not given here); settings: rPXR reporter cells, luciferase (One-Glo), 24 h
Sequence of Nuclear receptor subfamily 1 group I member 2 (Rattus norvegicus) (Q9R1A7 whole entry, looked up): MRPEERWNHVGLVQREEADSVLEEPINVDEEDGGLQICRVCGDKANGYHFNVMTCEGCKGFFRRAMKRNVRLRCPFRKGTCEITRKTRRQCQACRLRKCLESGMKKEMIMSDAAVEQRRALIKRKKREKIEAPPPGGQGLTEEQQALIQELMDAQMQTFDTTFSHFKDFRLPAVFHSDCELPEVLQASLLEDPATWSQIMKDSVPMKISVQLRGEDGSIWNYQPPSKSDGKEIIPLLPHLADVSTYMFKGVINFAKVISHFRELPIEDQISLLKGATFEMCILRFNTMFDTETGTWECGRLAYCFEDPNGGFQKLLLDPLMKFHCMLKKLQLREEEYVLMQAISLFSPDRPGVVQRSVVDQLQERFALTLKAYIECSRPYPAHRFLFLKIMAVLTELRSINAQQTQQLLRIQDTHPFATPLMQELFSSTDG

With COS(C)(=O)=O the outcome [1] was “inactive”, the outcome [2] was “inactive” and the Potency [3] was “inactive”. The outcome [4] was “inactive”, the outcome [5] was “inactive” and the outcome [6] was “inactive”. For the same compound, the outcome [7] was “inactive”, the max response [8] was -12% and the outcome [9] was “inactive”. The outcome [10] was “inactive”, the max response [11] was -12.9% and the max response [12] was -3.69% (inactive). The activity change % (negative = inhibition) [13] was 2.2% (inactive), the Potency [14] was “inactive” and the outcome [15] was “inactive”. The outcome [16] was “inactive”, the outcome [17] was “inactive” and the activation [18] was -0.488% (inactive). For the same compound, the max response [19] was 5.12% (inactive) and the max response [20] was 0.398% (inactive).
With C=CC(C)(O)CCC=C(C)C (stereo not given) the outcome [1] was “inactive”, the outcome [2] was “inactive” and the Potency [3] was “inactive”. The outcome [4] was “inactive”, the outcome [5] was “inactive” and the outcome [6] was “inactive”. For the same compound, the outcome [7] was “inactive”, the max response [8] was -15.4% and -5.89% and the outcome [9] was “inactive”. The outcome [10] was “inactive”, the max response [11] was -4.18% and -11.2% and the max response [12] was -7.55% (inactive) and -18.1% (inactive). For the same compound, the activity change % (negative = inhibition) [13] was 22.9% (inactive) and 4.85% (inactive), the Potency [14] was “inactive” and the outcome [15] was “inactive”. The outcome [16] was “inactive”, the outcome [17] was “inactive” and the activation [18] was -0.577% (inactive) and 0.957% (inactive). The max response [19] was -3.46% (inactive) and 0.843% (inactive) and the max response [20] was 2.77% (inactive) and 2.88% (inactive).
With C=C(C)[C@H]1CC=C(C)C(=O)C1 the outcome [1] was “inactive”, the outcome [2] was “inactive” and the Potency [3] was “inactive”. The outcome [4] was “inactive”, the outcome [5] was “inactive” and the outcome [6] was “inactive”. The outcome [7] was “inactive”, the max response [8] was 2.29% and 4.34% and the outcome [9] was “inactive”. The outcome [10] was “inactive”, the max response [11] was -6.91% and -9.16% and the max response [12] was 30% (inactive) and -16.7% (inactive). The activity change % (negative = inhibition) [13] was 1.99% (inactive), the Potency [14] was “inactive” and the outcome [15] was “inactive”. The outcome [16] was “inactive”, the outcome [17] was “inactive” and the activation [18] was -0.835% (inactive) and 2.01% (inactive). The max response [19] was -1.19% (inactive) and -3.66% (inactive) and the max response [20] was -2.55% (inactive) and 3.05% (inactive).
In the case of CC1=CC(=O)CC(C)(C)C1(O)/C=C/C(C)=C\C(=O)O (stereo not given), the outcome [1] is reported as “inactive”, the outcome [2] is reported as “inactive” and the Potency [3] is reported as “inactive”. The outcome [4] was “inactive”, the outcome [5] was “inactive” and the outcome [6] was “inactive”. The outcome [7] was “inactive”, the max response [8] was -10.1% and the outcome [9] was “inactive”. For the same compound, the outcome [10] was “inactive”, the max response [11] was -3.21% and the max response [12] was 0.0259% (inactive). For the same compound, the activity change % (negative = inhibition) [13] was -6.36% (inactive), the Potency [14] was “inactive” and the outcome [15] was “inactive”. The outcome [16] was “inactive”, the outcome [17] was “inactive” and the activation [18] was -0.944% (inactive). For the same compound, the max response [19] was 6.6% (inactive) and the max response [20] was -0.742% (inactive).
In the case of Cc1occc(=O)c1O, the outcome [1] is reported as “inactive”, the outcome [2] is reported as “inactive” and the Potency [3] is reported as “inactive”. For the same compound, the outcome [4] was “inactive”, the outcome [5] was “inactive” and the outcome [6] was “inactive”. The outcome [7] was “inactive”, the max response [8] was -12.3% and the outcome [9] was “inactive”. The outcome [10] was “inactive”, the max response [11] was -0.914% and the max response [12] was -8.46% (inactive). The activity change % (negative = inhibition) [13] was -20.8% (inactive), the Potency [14] was “inactive” and the outcome [15] was “inactive”. The outcome [16] was “inactive”, the outcome [17] was “inactive” and the activation [18] was 0.287% (inactive). The max response [19] was -2.16% (inactive) and the max response [20] was 3.86% (inactive).

From PubChem BioAssay (NCATS)
